This test deals with AmpC beta-lactamase (E. coli). In words: AmpC inhibition relative to DMSO; higher = more inhibition. The gist of the method: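 This aggregation counter-screen used E. coli AmpC β-lactamase (5 nM) in 50 mM sodium phosphate, pH 7.0, with or without 0.01% Triton X-100 and 1.0% DMSO. Compounds at 4, 11, 33 and 100 μM were incubated with enzyme for 5 min at RT before nitrocefin was added. Absorbance at 482 nm was followed for 5 min, and rates were background-subtracted against enzyme-free wells. Percent inhibition is relative to DMSO controls, as the mean of four technical replicates.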

Setting [1] is: 4 µM, detergent: 0.01% Triton X-100.
Where [2] appears, read: 11 µM, detergent: 0.01% Triton X-100.
Setting [3] is: 33 µM, detergent: 0.01% Triton X-100.
[4] abbreviates: 100 µM, detergent: 0.01% Triton X-100.
The mark [5] stands for this setting: 100 µM, detergent: no detergent.

± gives the standard deviation of the averaged measurements.

For the compound `C=C1C(=O)O[C@H](CCC)[C@H]1C(=O)O`, the AmpC inhibition under setting [1] worked out at 0.817 ± 3%; the AmpC inhibition (4 µM, detergent: no detergent) turned out to be 2.33 ± 5.5%; the AmpC inhibition under setting [2] was determined as 3.75 ± 2.7%; the AmpC inhibition (11 µM, detergent: no detergent) is -0.423 ± 6.2%; the AmpC inhibition under setting [3] stood at 0.478 ± 2.6%; the AmpC inhibition (33 µM, detergent: no detergent) was -0.772 ± 6.7%. The AmpC inhibition is, setting by setting: under setting [4], 2.9 ± 2%; under setting [5], 0.697 ± 4.5%.

Consider `O=C(O[C@@H]1Cc2c(O)cc(O)cc2O[C@@H]1c1cc(O)c(O)c(O)c1)c1cc(O)c(O)c(O)c1`, for which the AmpC inhibition was determined as 9.27 ± 1.3% under setting [1]; 11.2 ± 18% (4 µM, detergent: no detergent); 4.89 ± 2% under setting [2]; 16 ± 3.1% (11 µM, detergent: no detergent); 4.57 ± 1.2% under setting [3]; 19.6 ± 14% (33 µM, detergent: no detergent). Moreover, the AmpC inhibition under setting [4] stood at 1.23 ± 6.1% and the AmpC inhibition under setting [5] was determined as 30.2 ± 1.1%.

Turning to `CCCCCCCCCCCCCCCc1cccc(O)c1C(=O)O`, the AmpC inhibition is, setting by setting: under setting [1], 6.97 ± 5.3%; (4 µM, detergent: no detergent) 25.7 ± 18%; under setting [2], 6.87 ± 8.5%; (11 µM, detergent: no detergent) 97.15 ± 0.48%; under setting [3], 5.05 ± 6.1%; (33 µM, detergent: no detergent) 100 ± 3.9%. The AmpC inhibition is, setting by setting: under setting [4], 7.84 ± 4%; under setting [5], 99.49 ± 0.71%.

For the compound `CC(Cc1ccc(O)c(O)c1)C(C)Cc1ccc(O)c(O)c1` (centres undefined), the AmpC inhibition under setting [1] worked out at 0.262 ± 1.6%; the AmpC inhibition (4 µM, detergent: no detergent) amounted to 2.98 ± 9.9%; the AmpC inhibition under setting [2] was -1.09 ± 14%; the AmpC inhibition (11 µM, detergent: no detergent) was determined as 23.2 ± 4%; the AmpC inhibition under setting [3] was 1.16 ± 12%; the AmpC inhibition (33 µM, detergent: no detergent) was determined as 47.4 ± 7.5%. Also, the AmpC inhibition under setting [4] is -4.88 ± 5.5% and the AmpC inhibition under setting [5] came out at 86 ± 2.8%.

`ClC1=CC=C(C2=CSC(N/N=C3CCCC/3)=N2)C=C1`: the AmpC inhibition by setting is: under setting [1], 5.11 ± 3.4%; (4 µM, detergent: no detergent) 11.8 ± 4.8%; under setting [2], 4.35 ± 2.1%; (11 µM, detergent: no detergent) 6.62 ± 2.3%; under setting [3], 1.83 ± 7%; (33 µM, detergent: no detergent) 14.2 ± 9%. Moreover, the AmpC inhibition is, setting by setting: under setting [4], 7.09 ± 4.1%; under setting [5], 1.99 ± 3.6%.

With `CCCCCCCCCCCC1=C(O)C(=O)C=C(O)C1=O`, the AmpC inhibition under setting [1] worked out at 8.62 ± 5.2%; the AmpC inhibition (4 µM, detergent: no detergent) was -3.71 ± 8%; the AmpC inhibition under setting [2] is 2.92 ± 1.7%; the AmpC inhibition (11 µM, detergent: no detergent) is 17.5 ± 8.6%; the AmpC inhibition under setting [3] stood at 3.12 ± 4.7%; the AmpC inhibition (33 µM, detergent: no detergent) came out at 60.9 ± 17%. Besides, the AmpC inhibition is, setting by setting: under setting [4], 5.91 ± 2.8%; under setting [5], 92.1 ± 5.4%.

On to `c1cc(SSc2ccns2)sn1`, for which the AmpC inhibition under setting [1] was 7.81 ± 8.7%; the AmpC inhibition (4 µM, detergent: no detergent) is -0.684 ± 6.7%; the AmpC inhibition under setting [2] came to 6.83 ± 7.1%; the AmpC inhibition (11 µM, detergent: no detergent) came to 5.01 ± 6.3%; the AmpC inhibition under setting [3] is 7.13 ± 7.9%; the AmpC inhibition (33 µM, detergent: no detergent) was determined as 3.34 ± 12%. Further, the AmpC inhibition by setting is: under setting [4], 9.28 ± 4%; under setting [5], 11 ± 4.2%.

As for `O=C(NNS(=O)(=O)c1ccccc1F)c1cc(F)cc(-c2ccccn2)c1`, the AmpC inhibition was 10.7 ± 1.2% under setting [1]; 1.11 ± 11% (4 µM, detergent: no detergent); 5.78 ± 2.7% under setting [2]; 8.02 ± 4.7% (11 µM, detergent: no detergent); -0.0162 ± 1.5% under setting [3]; 4.81 ± 1.3% (33 µM, detergent: no detergent). For the same compound, the AmpC inhibition came to 0.832 ± 4.9% under setting [4] and 5.91 ± 3.5% under setting [5].

Take `O=C1C(Cl)=C(NCCN2CCOCC2)C(=O)c2ncccc21`: the AmpC inhibition by setting is: under setting [1], 8.96 ± 3%; (4 µM, detergent: no detergent) 0.538 ± 7%; under setting [2], 5.66 ± 0.9%; (11 µM, detergent: no detergent) 0.224 ± 2.9%; under setting [3], 5.99 ± 7.4%; (33 µM, detergent: no detergent) -1.42 ± 2.1%. The AmpC inhibition is 6.05 ± 2% under setting [4] and -4.13 ± 5.6% under setting [5].

In the case of `COc1ccc(/C(Cl)=C(/C=O)c2ccc(OC)cc2)cc1`, the AmpC inhibition is, setting by setting: under setting [1], -3.57 ± 3.7%; (4 µM, detergent: no detergent) -5.33 ± 6.8%; under setting [2], 3.37 ± 5.7%; (11 µM, detergent: no detergent) 3.21 ± 3.9%; under setting [3], 8.7 ± 7.1%; (33 µM, detergent: no detergent) 0.384 ± 4.4%. Moreover, the AmpC inhibition under setting [4] is 3.87 ± 1.3% and the AmpC inhibition under setting [5] was determined as 12.1 ± 2.9%.

On to `CC1=NN(c2ccc(C(=O)O)cc2)C(=O)/C1=C\c1ccc(-c2cc(C)c(C)cc2[N+](=O)[O-])o1`, for which the AmpC inhibition is, setting by setting: under setting [1], 1.81 ± 2.9%; (4 µM, detergent: no detergent) -0.0252 ± 5.8%; under setting [2], 8.78 ± 2.2%; (11 µM, detergent: no detergent) -41.4 ± 11%; under setting [3], 5.34 ± 3.4%; (33 µM, detergent: no detergent) -43.6 ± 23%. Also, the AmpC inhibition runs as follows: under setting [4], 5.65 ± 3.5%; under setting [5], 4.46 ± 2.3%.

With `COC1=CC=C(S(=O)(O/N=C2C=C(C(C(C)=C\2)=O)C)=O)C=C1`, the AmpC inhibition reads like this: under setting [1], 2.45 ± 1.2%; (4 µM, detergent: no detergent) -3.63 ± 5.6%; under setting [2], 6.48 ± 2.3%; (11 µM, detergent: no detergent) 3.85 ± 1.5%; under setting [3], 6.35 ± 3.8%; (33 µM, detergent: no detergent) 0.996 ± 9.5%. In addition, the AmpC inhibition under setting [4] is 8.37 ± 3.3% and the AmpC inhibition under setting [5] is -1.7 ± 3.7%.

As for `CC(C)([C@](C1=O)(C2=O)C/C=C(C)\C)[C@@H](C[C@]31C[C@@H](C(C)(OC3=C2C(C4=CC(O)=C(C=C4)O)=O)C)C/C=C(C)\C)C/C=C(C)\C`, the AmpC inhibition is, setting by setting: under setting [1], 8.42 ± 5.3%; (4 µM, detergent: no detergent) 13.3 ± 3.5%; under setting [2], 4.79 ± 3.2%; (11 µM, detergent: no detergent) 90 ± 9.4%; under setting [3], 4.67 ± 6.9%; (33 µM, detergent: no detergent) 93.15 ± 0.89%. Besides, the AmpC inhibition is 2.77 ± 1.7% under setting [4] and 92.3 ± 0.78% under setting [5].

The record behind these values is the supplement of paper PMC10011410.
